# Bioassay records: PubChem BioAssay, National Center for Advancing Translational Sciences (NCATS)
# Only some compounds are listed: those with a hit (about 2.3% of all), similar ones and a draw of the others.
# Giardia killer = Giardia lamblia killing; 0.15% of 340,000 active; Giardia lamblia trophozoite viability; activity change, % at 7.66 µM, hits read low; in the data active = activity change below about -80%; inconclusive = between about -30% and that limit;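 note: parasites exposed to compound for two days anaerobically before the ATP read; % is set by controls: 0 for no effect and ±100 for the full control effect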
#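 Compounds were tested on trophozoites seeded at 100 cells/well and held 48 hrs at 37 deg C anaerobically. An ATP-based luminescent kit measured the remaining live cells.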
# ELG1 DNA repair = blocks ELG1-dependent DNA repair in HEK293T cells. HEK293T ELG1-luciferase reporter, luminescence, 16 h; DNA damage induced by 5-fluorouridine. Potency, µM (highest dose often 46.1 µM), for the others: at the highest dose activity change, negative = inhibition, actives largely listed as inhibitors. 2.3% of 330,000 active; note: potency is the fitted concentration of half-maximal effect; % is set by controls: 0 for no effect and ±100 for the full control effect; nearly all actives have a fitted effect of over 55% in size
#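 Reporter activity after DNA damage by 5-fluorouridine is monitored. Compound-treated cells incubate 16 hr at 37 °C, then ONE-Glo is added for 30 min before luminescence reading.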
# TRPV1 ag = human TRPV1 agonism; Q8NER1; TRPV1-expressing cells, Fluo-8 calcium influx, agonist mode; activation, % at 8.33 µM; 0.19% of 320,000 active; in the data active = activation above about 80%; inconclusive = between about 30% and that limit; note: 0% is about no effect
# Target sequence (Q8NER1 whole entry, looked up): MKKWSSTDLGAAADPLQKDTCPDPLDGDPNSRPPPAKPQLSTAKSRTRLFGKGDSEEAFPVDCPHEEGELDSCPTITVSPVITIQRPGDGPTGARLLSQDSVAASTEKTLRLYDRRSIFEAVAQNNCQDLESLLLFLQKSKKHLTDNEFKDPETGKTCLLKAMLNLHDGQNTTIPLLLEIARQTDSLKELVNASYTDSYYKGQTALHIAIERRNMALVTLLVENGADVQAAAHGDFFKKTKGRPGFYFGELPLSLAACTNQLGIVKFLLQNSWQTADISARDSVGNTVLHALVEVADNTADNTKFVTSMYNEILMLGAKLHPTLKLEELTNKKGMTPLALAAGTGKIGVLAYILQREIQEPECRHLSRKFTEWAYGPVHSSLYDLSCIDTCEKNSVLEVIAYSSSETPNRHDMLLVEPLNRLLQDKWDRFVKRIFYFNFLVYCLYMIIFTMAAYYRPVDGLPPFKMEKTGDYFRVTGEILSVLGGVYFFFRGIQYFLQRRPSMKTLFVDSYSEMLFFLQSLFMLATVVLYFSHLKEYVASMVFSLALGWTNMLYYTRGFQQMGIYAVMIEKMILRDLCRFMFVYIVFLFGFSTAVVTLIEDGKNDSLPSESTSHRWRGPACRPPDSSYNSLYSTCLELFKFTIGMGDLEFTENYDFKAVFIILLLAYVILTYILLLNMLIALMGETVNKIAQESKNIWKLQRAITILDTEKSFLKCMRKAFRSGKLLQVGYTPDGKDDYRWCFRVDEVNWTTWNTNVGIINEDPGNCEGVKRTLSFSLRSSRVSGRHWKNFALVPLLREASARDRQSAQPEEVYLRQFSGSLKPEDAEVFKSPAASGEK
#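 Fluo-8 calcium influx in TRPV1-expressing cells, kinetic read (ex 480/em 520 nm). Compound added and read 3 min for agonist activity, followed by capsaicin at EC20 final and 2 min further read for enhancement.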
# TRPV1 PAM = human TRPV1 potentiation | TRPV1-expressing cells, Fluo-8 calcium influx, capsaicin EC20 potentiation | potentiation, % at 8.33 µM | 0.02% of 320,000 active; in the data active = potentiation above about 80%; inconclusive = between about 30% and that limit; note: 0% is about no effect
#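 TRPV1-expressing cells were cultured overnight at 35.5C and loaded with Fluo-8 calcium dye for 40 to 90 min at room temperature. After a 10 s baseline, compound was added and calcium influx was read kinetically for 3 min (ex 480/em 520 nm).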
# FUS yeast rescue = suppressors of FUS proteinopathy in yeast. S. cerevisiae FUS-expressing, growth rescue, OD600, 24 h. Potency, µM (titrated, usually from 76.6 µM), usual class: activators. 0.24% of 390,000 active. AID 1347120;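 note: potency is the fitted concentration of half-maximal effect; plate controls were DMSO vehicle for no effect and reference control for full effect; nearly all actives have a fitted effect of over 55% in size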
#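 S. cerevisiae expressing FUS from galactose induction served as the toxicity model. Growth after 24hr at 30C, read as absorbance at 600 nm, indicates suppression of toxicity; compounds dosed at several concentrations.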
# An asterisk follows results filed as active; i = inactive; ? = inconclusive; / = no result shown. Unless noted, calls come from the whole dose curve; as a rule, active = well fitted curve in the direction sought with a large enough effect; inconclusive = small, poorly fitted or top-dose-only effect, or another doubt; inactive = no such curve, though single readings can be large; an effect the other way counts as inactive or inconclusive.
SMILES,Giardia killer,ELG1 DNA repair,TRPV1 ag,TRPV1 PAM,FUS yeast rescue
CN(C)C(=O)c1cccc(-c2cccc(-c3nc(C(=O)NCc4ccccc4)cc4c3[C@@H](CCO)N(S(=O)C(C)(C)C)C4)c2)c1 (stereo partly drawn),/,/,/,/,35µM*
CC(C)Oc1ccc(CNC(=O)c2ccc(CS(=O)Cc3ccccc3Cl)o2)cc1 (stereo not drawn),/,/,/,/,i
Cc1cccc(CNC(=O)Cn2c(-c3cccs3)cc3ccccc32)c1,/,/,/,/,i
O=C1C=C(c2cccc3c2Oc2ccccc2S3)C[C@@H](c2ccc(Cl)cc2)C1,-1,21µM*,?,-1,i
COc1ccc(-n2c(=O)c3ccccc3n(Cc3ccc(F)cc3Cl)c2=O)cc1OC,/,/,/,/,i
Cn1c(Oc2ccc(Cl)cc2)c(C=O)c2ccccc21,15,12µM*,7,-4,i
COc1cc2c(cc1OC)CN(C(=O)COc1ccc(C)c(C)c1)CC2,-12,18µM*,24,-11,i
COc1ccc(OC)c(NC(=O)CCn2c(=S)[nH]c3ccccc3c2=O)c1,-15,10%,12,-10,i
CC(C)Cn1c(N)c(C(=O)CSc2ccccc2)c(=O)n(C)c1=O,3,23µM*,5,7,/
Cc1ccc(Nc2nc(N)nc(CN3CCN(Cc4ccc5c(c4)OCO5)CC3)n2)cc1C,43,13µM*,-2,16,i
O=c1[nH]c(SCc2nc3c(cnn3-c3ccccc3)c(=O)[nH]2)nc2ccccc12,11,?,3,21,i
CCCSc1ncc(Cl)c(C(=O)Nc2ccc(S(=O)(=O)N3CCCCC3C)cc2)n1 (stereo not drawn),/,/,/,/,i
C/C(=N\NC(=O)c1c(Cl)c(C)nn1C)c1ccc(NC(=O)c2ccncc2)cc1,-1,?,16,-29,/
O=C(Nc1ccc(Br)cn1)c1ccc(Br)s1,-17,?,?,11,i
O=C(NCC1CCCO1)c1cc([N+](=O)[O-])ccc1N1CCC(Cc2ccccc2)CC1 (stereo not drawn),12,23µM*,?,-1,i
COc1ccc(S(=O)(=O)N2CCOC2CNC(=O)C(=O)NCCc2c[nH]c3ccccc23)cc1C (stereo not drawn),55,26µM*,4,6,?
CCn1cc(C(=O)NCC(OC)OC)c(=O)c2cc(S(=O)(=O)N3CCCC3)ccc21,27,-16%,0,8,i
COc1ccc(OC)c(NC(=O)CSC2=Nc3ccccc3C3=NC(CC(=O)NCc4ccco4)C(=O)N23)c1 (stereo not drawn),/,/,/,/,i
Cc1ccc(CN2C(=O)c3ccccc3Sc3ccc(C(=O)NCc4ccco4)cc32)cc1,/,/,/,/,10µM*
Cc1nc2ncnn2c(N2CCCC(C(=O)Nc3ccc4c(c3)CCC4)C2)c1C (stereo not drawn),7,18µM*,2,-10,i
CCn1nc([N+](=O)[O-])c(C(C#N)c2nc3ccccc3n2C)c(Cl)c1=O (stereo not drawn),-3,0%,-1,8,i
C=CCn1c(N)c(C(=O)OC(C)CC)c2nc3ccccc3nc21 (stereo not drawn),-4,-26%,?,-6,/
COc1ccc(OC)c(/C=N/NC(=O)c2cc3c(OC)cccc3[nH]2)c1,-7,0%,13,-17,i
C=CCn1c(=O)c2ccccc2n2c(SCC(=O)Nc3sc(C(=O)N(CC)CC)c(C)c3C(=O)OCC)nnc12,12,21µM*,2,0,?
CCOc1ccc(/C=N/NC(=O)c2cc3c(OC)cc(OC)cc3[nH]2)cc1OC,20,23µM*,-1,-3,i
SMILES,Giardia killer,ELG1 DNA repair,TRPV1 ag,TRPV1 PAM,FUS yeast rescue
CC(=O)Nc1ccc(NC(=O)CN(c2ccc(F)cc2)S(=O)(=O)c2ccc3c(c2)OCCO3)cc1,-9,-18%,10,12,i
CC1CCN(C(=O)C2CCN(C(=O)c3cc4sccc4n3Cc3ccc(F)cc3)CC2)CC1,46,16µM*,?,6,?
CC(Cl)C(=O)NC(=O)NC12CC3CC(CC(C3)C1)C2 (stereo not drawn),-23,?,?,-17,/
COC(=O)[C@]12C[C@H](CC(=O)N3CCOCC3)C(=O)N(Cc3ccc(Cl)cc3Cl)C1=C[C@H](C(C)(C)C)O[C@@H]2C,/,/,/,/,16µM*
CS(=O)(=O)N1CCN(c2ccccc2NC(=O)c2cc3ccccc3o2)CC1,-8,21µM*,10,4,i
Cc1nn(Cc2ccc(C(=O)Nc3ccccc3C(F)(F)F)o2)c(C)c1Br,8,?,6,29,i
COc1cc(C(=O)Nc2ccc3oc(-c4cccnc4)nc3c2)cc(OC)c1OC,-6,23µM*,2,3,i
Cc1cccc(CS(=O)(=O)CC2Nc3ccc(C(=O)NCc4ccccc4Cl)cc3NC2=O)c1 (stereo not drawn),/,/,/,/,i
COc1ccc(CCNC(=S)N2CCC(Cc3ccccc3)CC2)cc1OC,6,9.2µM*,9,-2,i
COc1ccccc1NS(=O)(=O)c1cc(NC(=O)c2ccc(Cl)nc2)ccc1Cl,-23,13µM*,16,-5,i
Cc1ccc(-n2nc(C)c3c(C)c(CCC(=O)NCCCOC(C)C)c(C)nc32)cc1,12,-5%,?,-15,i
O=C(Nc1nc(-c2ccc3c(c2)OCCO3)cs1)C1CC(=O)N(c2ccc3c(c2)OCCO3)C1 (stereo not drawn),-3,/,/,/,/
O=C(CCOc1ccccc1)N(Cc1cccnc1)c1nc2c(F)cc(F)cc2s1,/,/,/,/,i
O=C(NCCN1CCC(n2c(=O)[nH]c3ccccc32)CC1)c1ccc(F)cc1Cl,/,/,/,/,i
Cc1ccc(C)c(NC(=O)CC2NCCNC2=O)c1 (stereo not drawn),/,/,/,/,i
COc1cccc(NC(=O)CSc2nnc(-c3cccc(OC)c3)o2)c1,/,/,/,/,i
O=C1c2cccc3cccc(c23)C(=O)N1CC1CCN(S(=O)(=O)c2ccc(F)cc2)CC1,?,21µM*,0,-4,/
O=C(CSc1nc(=O)n(Cc2ccco2)c2c1CCC2)Nc1cccc(F)c1,/,/,/,/,i
CCOC(=O)/C(=C/C=C1\Sc2cc(C)c(C)cc2N1CC)C(C)=O,-6,?,106*,-5,?
CNC(=S)N(CCc1cccc(C)c1)Cc1cc2cc(OC)c(OC)cc2[nH]c1=O,14,13µM*,19,-2,/
Cc1cc(/C([O-])=C(/C(=S)Nc2ccccc2)[n+]2ccccc2)c(C)n1-c1ccccc1,-13,?,-1,3,16µM*
CCn1c(C(=O)N2CCC(C(=O)N3CCN(c4ccc(OC)cc4)CC3)CC2)cc2sccc21,/,/,/,/,i
O=C(CSc1nc2ccc(NC(=O)C3CCCCC3)cc2s1)NCC1CCCO1 (stereo not drawn),0,13µM*,?,-17,?
CCOCCn1c(CC)nc2ccccc21,-1,-15%,-6,4,i
O=C(/C=C/c1ccc(OC(F)F)cc1)Nc1cccc(S(=O)(=O)N2CCOCC2)c1,22,23µM*,9,-3,i
O=C(Nc1cccc(C(=O)N2CCN(c3ccccc3F)CC2)c1)c1nsc2ccccc12,/,/,/,/,i
